Assay results: PubChem BioAssay (Tox21)
“And” between values parts separate entries of the source, which are not always exact repeats. Equal values may be shown once. Records with an inconclusive call do not appear. A structure can be active in one record and inactive in another. The source made the active and inactive calls. Unless noted, the call rests on the fitted dose curve; in most records, active means well fitted curve in the direction sought with a large enough effect in the repeat runs; inconclusive means weak or mixed curves; inactive means no such curve, though single readings can be large; an effect the other way counts as inactive or inconclusive.

Legend:
[1] = qHTS assay to identify small molecule antagonists of the thyroid receptor (TR) signaling pathway (AID 743065); further: nearly all actives have a fitted effect of over 55% in size; further: potency means the concentration at half of the fitted maximal effect
Procedure, shortened: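 GH3.TRE-Luc rat pituitary cells carrying two TR response elements driving luciferase were plated for 4 h, given compound plus 1 nM T3 (final), and incubated 23.5 h at 37 C. ONE-Glo luminescence measured reporter inhibition; CellTiter-Fluor fluorescence tracked cytotoxicity.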

[2] = system: thyroid hormone receptor (rat, GH3 cells); assay: qHTS assay to identify small molecule agonists of the thyroid receptor (TR) signaling pathway (AID 743066; calls by dose curve)
[3] = qHTS assay to identify small molecule antagonists of the estrogen receptor alpha (ER-alpha) signaling pathway - cell viability counter screen (AID 743074; calls by dose curve;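 further: HEK293 cells carrying ER-alpha-UAS-bla reporter stimulated with 17beta-estradiol; nearly all actives have a fitted effect of over 45% in size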)
[4] = molecular target: Estrogen receptor (Homo sapiens) (UniProt P03372); assay: qHTS assay to identify small molecule agonists of the estrogen receptor alpha (ER-alpha) signaling pathway (AID 743075; calls by dose curve;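 further: HEK293 GripTite cells with ER-alpha and UAS-driven beta-lactamase reporter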)
[5] = molecular target: Estrogen receptor (Homo sapiens) (UniProt P03372); assay: qHTS assay to identify small molecule agonists of the estrogen receptor alpha (ER-alpha) signaling pathway using the BG1 cell line (AID 743079); settings: BG1Luc4E2 cells, ERE-luciferase agonist, 22 h; activation: at 70.3 µM (top of the series); further: nearly all actives have a fitted effect of over 20% in size
[6] = qHTS assay to identify small molecule antagonists of the estrogen receptor alpha (ER-alpha) signaling pathway using the BG1 cell line (AID 743080; calls by dose curve;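 further: BG1 cells stimulated with 17beta-estradiol alongside compound; nearly all actives have a fitted effect of over 25% in size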; further: potency means the concentration at half of the fitted maximal effect); settings: BG1Luc4E2 ERE-luciferase antagonist mode, luminescence; activity change, negative = inhibition: at 70.3 µM (top of the series)
Procedure, shortened: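 BG1-Luc-4E2 cells (endogenous full-length ER-alpha, stable 4×ERE-luciferase) were starved 5 days in phenol-red-free medium with 10% charcoal-stripped FBS, plated 24 h, then given compound plus 17beta-estradiol for 21.5 h at 37 C; ONE-Glo luminescence read after 30 min.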

[7] = qHTS assay to identify small molecule antagonists of the estrogen receptor alpha (ER-alpha) signaling pathway using the BG1 cell line - cell viability counter screen (AID 743081);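 further: compound given together with 17beta-estradiol as the ER stimulus; nearly all actives have a fitted effect of over 45% in size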; further: potency means the concentration at half of the fitted maximal effect
[8] = molecular target: Aryl hydrocarbon receptor (Homo sapiens) (UniProt P35869); assay: qHTS assay to identify small molecule that activate the aryl hydrocarbon receptor (AhR) signaling pathway (AID 743085); further: nearly all actives have a fitted effect of over 15% in size; further: potency means the concentration at half of the fitted maximal effect;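 on activation: HG2L7.5c1 human HepG2 liver cells with stably integrated DRE-driven firefly reporter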
Procedure, shortened: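 Cell line HG2L7.5c1 (human hepatoma, 20× DRE-luc). Plated, 5 h 37C, compound/DMSO added, 24 h 37C. CellTiter-Fluor 30 min 37C → fluorescence; then ONE-Glo 30 min RT → luminescence.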

[9] = qHTS assay to identify small molecule that activate the aryl hydrocarbon receptor (AhR) signaling pathway - cell viability counter screen (AID 743086); further: nearly all actives have a fitted effect of over 45% in size; further: potency means the concentration at half of the fitted maximal effect
Procedure, shortened: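 HepG2-AhR-luc (HG2L7.5c1) cells, 4000/well, were preincubated 5 h at 37C, exposed to compound in qHTS format for 24 hr at 37C, then given CellTiter-Fluor for 30 min; viability was read as fluorescence in the reporter wells.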

[10] = molecular target: Peroxisome proliferator-activated receptor gamma (Homo sapiens) (UniProt P37231); assay: qHTS assay to identify small molecule agonists of the peroxisome proliferator-activated receptor gamma (PPARg) signaling pathway (AID 743094; active means well fitted activation curve with a large enough effect in the signal ratio in the repeat runs, not every such curve was filed as active; the % refers to the signal ratio; further: potency means the concentration at half of the fitted maximal effect)
Procedure, shortened: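 Beta-lactamase FRET fluorescence was the read-out after a 1 h room-temperature substrate step, following 17 h compound treatment at 37C of HEK293H cells expressing a UAS-driven bla reporter responsive to PPARg.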

[11] = molecular target: Peroxisome proliferator-activated receptor gamma (Homo sapiens) (UniProt P37231); assay: qHTS assay to identify small molecule antagonists of the peroxisome proliferator-activated receptor gamma (PPARg) signaling pathway (AID 743191; calls by dose curve; further: nearly all actives have a fitted effect of over 30% in size; further: potency means the concentration at half of the fitted maximal effect)
Procedure, shortened: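 GeneBLAzer PPARg UAS-bla HEK293H cells carrying a UAS-driven beta-lactamase reporter were plated at 3000 cells/well, preincubated 5 h at 37C, then given compound for 17 h at 37C; LiveBLAzer B/G FRET substrate was read after 1 h at room temperature.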

[12] = qHTS assay to identify small molecule antagonists of the peroxisome proliferator-activated receptor gamma (PPARg) signaling pathway - cell viability counter screen (AID 743194); further: nearly all actives have a fitted effect of over 55% in size; further: potency means the concentration at half of the fitted maximal effect
Procedure, shortened: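 PPARg-UAS-bla HEK293H cells were plated, rested 5 h at 37 C, then treated with compounds plus rosiglitazone (50 nM final) for 17 h at 37 C; viability was then read by CellTiter-Glo luminescence after 30 min at room temperature.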

[13] = qHTS assay for small molecule agonists of the antioxidant response element (ARE) signaling pathway (AID 743202; active means well fitted activation curve with a large enough effect in the signal ratio in the repeat runs, not every such curve was filed as active; the % refers to the signal ratio; further: potency means the concentration at half of the fitted maximal effect)
Procedure, shortened: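 Compounds delivered in DMSO to ARE-bla HepG2 cells (2,000 cells/well, pre-incubated 5 h) and left 16 h at 37 C. LiveBLAzer B/G FRET substrate then added for 2 h at RT before fluorescence reading.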

[14] = qHTS assay for small molecule agonists of the antioxidant response element (ARE) signaling pathway - cell viability counter screen (AID 743203; calls by dose curve; further: nearly all actives have a fitted effect of over 55% in size; further: potency means the concentration at half of the fitted maximal effect)
Procedure, shortened: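 HepG2 cells carrying ARE-driven beta-lactamase; 2,000 cells/well; 5 hrs plating; compound pinned from DMSO; 16 hrs 37C/5% CO2; CellTiter-Glo added; 30 min RT; luminescence.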

[15] = qHTS assay for small molecule activators of the heat shock response signaling pathway (AID 743210; active means well fitted activation curve with a large enough effect in the signal ratio in the repeat runs, with a control signal flat, not every such curve was filed as active; the % refers to the signal ratio;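 further: HeLa cells with beta-lactamase reporter driven by heat shock elements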)
Procedure, shortened: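 Reporter gene assay: HeLa cells stably bearing an HSE-bla construct, compound treatment 5 h at 37 C, LiveBLAzer substrate 2.5 h at RT, fluorescence intensity.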

[16] = molecular target: Estrogen receptor (Homo sapiens) (UniProt P03372); assay: qHTS assay to identify small molecule antagonists of the estrogen receptor alpha (ER-alpha) signaling pathway (AID 743069; active means well fitted curve in the direction sought with a large enough effect in the signal ratio in the repeat runs, not every such curve was filed as active; the % refers to the signal ratio)
Procedure, shortened: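 Estradiol-stimulated ER-alpha-UAS-bla HEK293 cells, 18 hr compound exposure at 37C. LiveBLAzer B/G substrate, 2 hr RT, fluorescence read.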

[17] = qHTS assay to identify small molecule antagonists of the thyroid receptor (TR) signaling pathway - cell viability counter screen (AID 743064); further: nearly all actives have a fitted effect of over 50% in size; further: potency means the concentration at half of the fitted maximal effect
Procedure, shortened: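 Fluorescence from CellTiter-Fluor, added after 23.5 h exposure at 37 °C, reported viability of GH3.TRE-Luc cells co-treated with compound and 1 nM T3. Measured in the same wells as the luciferase TR readout.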

Aromatase (Homo sapiens) = Aromatase (Homo sapiens) (UniProt P11511); assay: qHTS assay to identify aromatase inhibitors (AID 743083); further: nearly all actives have a fitted effect of over 55% in size; further: potency means the concentration at half of the fitted maximal effect
[18] = qHTS assay to identify aromatase inhibitors - cell viability counter screen (AID 743084); further: potency means the concentration at half of the fitted maximal effect
[19] = qHTS assay for small molecule activators of the heat shock response signaling pathway - cell viability counter screen (AID 743209); further: nearly all actives have a fitted effect of over 50% in size; further: potency means the concentration at half of the fitted maximal effect
Procedure, shortened: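 Luminescence from CellTiter-Glo, added after the beta-lactamase FRET read, gave the viability signal. Cells were HSE-bla HeLa treated with DMSO-dissolved compounds for 5 h at 37 C following overnight plating.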

Measured: Potency

Chain of Estrogen receptor (Homo sapiens) (P03372 whole entry, looked up): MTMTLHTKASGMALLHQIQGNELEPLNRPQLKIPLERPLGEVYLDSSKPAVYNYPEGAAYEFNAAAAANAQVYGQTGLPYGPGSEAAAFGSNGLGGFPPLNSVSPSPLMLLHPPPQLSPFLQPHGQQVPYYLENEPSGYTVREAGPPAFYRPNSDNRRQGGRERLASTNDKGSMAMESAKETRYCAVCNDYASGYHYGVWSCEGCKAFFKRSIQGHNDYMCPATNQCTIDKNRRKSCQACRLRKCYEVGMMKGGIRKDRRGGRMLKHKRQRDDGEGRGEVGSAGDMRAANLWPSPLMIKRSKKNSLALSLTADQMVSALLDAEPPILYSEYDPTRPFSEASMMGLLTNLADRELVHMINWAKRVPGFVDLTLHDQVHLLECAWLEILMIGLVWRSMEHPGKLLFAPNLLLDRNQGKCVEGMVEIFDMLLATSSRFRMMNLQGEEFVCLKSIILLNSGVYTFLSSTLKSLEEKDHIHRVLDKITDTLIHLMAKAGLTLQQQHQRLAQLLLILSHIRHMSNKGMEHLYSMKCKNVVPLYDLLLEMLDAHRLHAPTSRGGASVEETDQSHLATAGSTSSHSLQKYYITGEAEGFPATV
Chain of Peroxisome proliferator-activated receptor gamma (Homo sapiens) (P37231 whole entry, looked up): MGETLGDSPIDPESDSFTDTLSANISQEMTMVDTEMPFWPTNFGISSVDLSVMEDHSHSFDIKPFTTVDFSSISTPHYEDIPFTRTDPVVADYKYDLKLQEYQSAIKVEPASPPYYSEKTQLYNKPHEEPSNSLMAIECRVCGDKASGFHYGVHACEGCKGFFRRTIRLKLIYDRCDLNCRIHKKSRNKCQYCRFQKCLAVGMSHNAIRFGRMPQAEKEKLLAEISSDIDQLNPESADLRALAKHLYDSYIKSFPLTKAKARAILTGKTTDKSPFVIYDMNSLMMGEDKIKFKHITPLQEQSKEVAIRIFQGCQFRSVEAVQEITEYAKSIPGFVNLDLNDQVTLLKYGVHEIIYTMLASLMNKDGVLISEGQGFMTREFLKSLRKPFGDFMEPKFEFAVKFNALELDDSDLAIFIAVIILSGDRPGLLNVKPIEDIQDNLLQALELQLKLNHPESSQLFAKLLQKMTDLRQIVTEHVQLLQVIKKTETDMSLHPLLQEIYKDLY
Chain of Aromatase (Homo sapiens) (P11511 whole entry, looked up): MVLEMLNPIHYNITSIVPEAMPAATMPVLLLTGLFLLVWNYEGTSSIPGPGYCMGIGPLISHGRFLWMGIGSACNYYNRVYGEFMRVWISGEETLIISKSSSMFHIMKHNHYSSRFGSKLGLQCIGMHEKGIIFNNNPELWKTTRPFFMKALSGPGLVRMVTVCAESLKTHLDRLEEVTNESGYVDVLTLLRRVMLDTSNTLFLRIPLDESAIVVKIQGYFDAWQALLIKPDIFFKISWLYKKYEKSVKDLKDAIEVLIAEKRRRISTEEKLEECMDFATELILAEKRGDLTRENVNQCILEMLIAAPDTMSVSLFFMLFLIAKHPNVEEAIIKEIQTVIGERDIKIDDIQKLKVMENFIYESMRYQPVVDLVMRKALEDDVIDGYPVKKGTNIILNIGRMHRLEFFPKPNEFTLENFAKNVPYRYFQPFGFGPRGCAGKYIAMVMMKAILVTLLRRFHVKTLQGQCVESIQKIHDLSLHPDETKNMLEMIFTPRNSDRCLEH
Chain of Aryl hydrocarbon receptor (Homo sapiens) (P35869 whole entry, looked up): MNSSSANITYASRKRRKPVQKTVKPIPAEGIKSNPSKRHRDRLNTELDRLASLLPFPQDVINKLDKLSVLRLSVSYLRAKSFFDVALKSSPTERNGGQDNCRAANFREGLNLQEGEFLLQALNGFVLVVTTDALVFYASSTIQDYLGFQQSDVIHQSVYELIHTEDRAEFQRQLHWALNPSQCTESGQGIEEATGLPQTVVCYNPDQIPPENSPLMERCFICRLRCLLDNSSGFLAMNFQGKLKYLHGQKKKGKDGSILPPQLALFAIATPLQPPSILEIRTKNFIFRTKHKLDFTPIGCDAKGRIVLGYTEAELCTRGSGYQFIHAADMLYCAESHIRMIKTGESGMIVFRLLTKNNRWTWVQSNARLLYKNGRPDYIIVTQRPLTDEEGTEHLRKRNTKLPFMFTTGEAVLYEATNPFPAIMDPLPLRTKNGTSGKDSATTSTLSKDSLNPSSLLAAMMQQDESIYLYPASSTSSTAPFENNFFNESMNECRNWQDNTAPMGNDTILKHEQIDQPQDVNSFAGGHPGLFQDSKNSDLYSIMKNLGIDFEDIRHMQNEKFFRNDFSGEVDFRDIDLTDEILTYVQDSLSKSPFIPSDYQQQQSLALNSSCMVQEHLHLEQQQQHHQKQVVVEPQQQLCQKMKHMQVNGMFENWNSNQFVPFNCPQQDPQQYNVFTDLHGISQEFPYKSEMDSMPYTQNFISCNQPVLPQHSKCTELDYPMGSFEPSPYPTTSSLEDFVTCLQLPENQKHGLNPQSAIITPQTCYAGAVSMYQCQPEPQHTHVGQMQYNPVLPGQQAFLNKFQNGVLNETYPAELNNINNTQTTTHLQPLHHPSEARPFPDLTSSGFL

C1CC(COCC2CO2)CCC1COCC1CO1 (stereo not drawn)
active: [1] 61.1 µM | [13] 54.5 µM
not listed: [16] | [17] | Aromatase (Homo sapiens) | [18] | [19]
inactive: all other assays above

Cc1ccc(N)cc1O
active: [8] 15.7 µM | [9] 61.1 µM | [11] 49 µM
not listed: [3] | [10] | [13] | [17] | Aromatase (Homo sapiens) | [18] | [19]
inactive: all other assays above

Clc1ccc(C(Cn2ccnc2)OCc2ccsc2Cl)c(Cl)c1 (stereo not drawn)
active: [17] 13.3 µM | Aromatase (Homo sapiens) 5.31 µM | [9] 26.6 µM
inactive: [6] | [7] | [18] | [8] | [10] | [19]

O=C1NCN(c2ccccc2)C12CCN(CCCC(c1ccc(F)cc1)c1ccc(F)cc1)CC2
inactive: [9]
active: [17] 3.35 µM | [1] 5.96 µM | [7] 26.6 µM | [12] 26.6 µM | [14] 29.8 µM

C[C@@H]1CC[C@H]2C(C)(C)[C@H]3C[C@@]12CC[C@@]3(C)O
active: [1] 54.4 µM
not listed: [6] | [11] | [15] | [17] | [19]
inactive: all other assays above

COc1cc(C(C)C)c2c(c1)S(=O)(=O)N(COc1cc(=O)n3cccc(OCCN4CCCCC4)c3n1)C2=O
active: [1] 13 µM
not listed: [9] | [11] | [13] | [16] | [17] | Aromatase (Homo sapiens) | [18]
inactive: all other assays above

CC(O)C#CC(C)O (stereo not drawn)
inactive: [2] | [3] | [4] | [5] | [7] | [8] | [9]
active: [1] 60.5 µM | [18] 30.3 µM | [10] 54.4 µM | [19] 21.7 µM

COC(=O)C1=C(C)NC(C)=C(C(=O)OCCCN2CCC(c3ccccc3)(c3ccccc3)CC2)C1c1cccc([N+](=O)[O-])c1 (stereo not drawn)
active: [17] 11.9 µM | [1] 7.5 µM | [9] 29.8 µM | [12] 33.5 µM
inactive: [19]

O=C(NO)c1ccccc1
active: [17] 26 µM | [1] 41.2 µM
inactive: Aromatase (Homo sapiens) | [8] | [9] | [19] | [15]

Oc1c(Br)cc(Br)c2cccnc12
inactive: [4] | Aromatase (Homo sapiens) | [18] | [9] | [14] | [19]
active: [17] 26.6 µM | [1] 16.8 µM | [8] 0.668 µM

COc1ccccc1OCCNCC(O)COc1cccc2[nH]c3ccccc3c12 (stereo not drawn)
active: [17] 29.8 µM | [8] 21.1 µM
inactive: [16] | [3] | [4] | Aromatase (Homo sapiens) | [9] | [10] | [19] | [15]

CO[C@H]1C=CO[C@@]2(C)Oc3c(C)c(O)c4c(O)c(cc(O)c4c3C2=O)NC(=O)/C(C)=C\C=C/[C@H](C)[C@H](O)[C@@H](C)[C@@H](O)[C@@H](C)[C@H](OC(C)=O)[C@@H]1C
inactive and 13.8 µM (active): [18]
inactive and 34.6 µM (active): [7]
inactive and 21.8 µM (active): Aromatase (Homo sapiens)
active: [17] 48.9 µM
not listed: [1] | [2] | [11] | [13]
inactive: all other assays above

CCOC(=O)COc1ccc(C)cc1
not listed: [1] | [2] | [11] | [13] | [15] | [19]
inactive: all other assays above

O=C1Nc2ccc(Cl)cc2[C@@](C#CC2CC2)(C(F)(F)F)O1
inactive: [3] | [4] | [7] | [9] | [10] | [14]
active: [17] 29.8 µM | [6] 33.5 µM | Aromatase (Homo sapiens) 23.7 µM | [13] 13.3 µM | [19] 5.31 µM

CC(C)(C)C1=CC(=O)C=C(C(C)(C)C)C1=O
active: Aromatase (Homo sapiens) 34.4 µM | [18] 34.4 µM | [12] 24.6 µM | [14] 54.5 µM | [19] 43.7 µM
not listed: [1] | [3] | [10] | [11] | [13] | [15]
inactive: all other assays above
